Source: PubChem BioAssay AID1159580 (chemical genetic matrix, 2015)
Where “and” joins values, the source holds several entries; their conditions need not be identical. Equal values may be shown once. Out of some 5,500 compounds screened, about 2,000 (36%) were called active. Inconclusive results (about 18%) are left out. Cut-off read from the data, not from the text of the source: active = normalized growth mostly below about 0.91 (no sharp cut-off); inconclusive = no clear call, values can overlap the other calls; inactive = mostly above about 0.92. This is one part of the list.

Experiment: chemical genetic growth profiling, strain panel (AID 1159580);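 note: tested at 20 µM; growth read once vehicle control cultures reached saturation at 30 °C; 1 = growth at the plate median or of vehicle wells; lower values mean less growth of the strain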
Conditions: S. cerevisiae deletion strains, growth OD

Measured: normalized growth

O=C1CC2OCC=C3CN4CC[C@]56c7ccccc7N1C5[C@H]2[C@H]3CC46 (some centres not stated)
inactive: locus YAL013W, strain DEP1, stronger effect = lower value 1 | locus YAL021C, strain ccr4, stronger effect = lower value 1.03 | locus YAL026C, strain drs2, stronger effect = lower value 1.03 | locus YAL030W, strain snc1, stronger effect = lower value 1.01 | locus YBL061C, strain skt5, stronger effect = lower value 1.01 | locus YBR009C, strain hhf1, stronger effect = lower value 1.02 | locus YBR021W, strain FUR4, stronger effect = lower value 1.01 | locus YBR023C, strain chs3, stronger effect = lower value 1.03 | locus YBR171W, strain sec66, stronger effect = lower value 1.03 | locus YBR229C, strain ROT2, stronger effect = lower value 1 | locus YBR231C, strain swc5, stronger effect = lower value 1.02 | locus YBR279W, strain paf1, stronger effect = lower value 1.03 | locus YCL011C, strain gbp2, stronger effect = lower value 1.03 | locus YCL016C, strain dcc1, stronger effect = lower value 1.03 | locus YCL029C, strain bik1, stronger effect = lower value 1 | locus YCL061C, strain MRC1, stronger effect = lower value 1.02 | locus YCL069W, strain vba3, stronger effect = lower value 1.02 | locus YCR088W, strain abp1, stronger effect = lower value 1.03 | locus YDL005C, strain med2, stronger effect = lower value 1.03 | locus YDL035C, strain GPR1, stronger effect = lower value 1.01 | locus YDL040C, strain nat1, stronger effect = lower value 1.03 | locus YDL074C, strain BRE1, stronger effect = lower value 1.02 | locus YDL101C, strain DUN1, stronger effect = lower value 1.01 | locus YDL134C, strain PPH21, stronger effect = lower value 1.01 | locus YDL185W, strain tfp1, stronger effect = lower value 0.983 | locus YDL192W, strain arf1, stronger effect = lower value 1 | locus YDR001C, strain nth1, stronger effect = lower value 1.03 | locus YDR069C, strain doa4, stronger effect = lower value 1.02 | locus YDR101C, strain arx1, stronger effect = lower value 0.992 | locus YDR137W, strain rgp1, stronger effect = lower value 1.05 | locus YDR150W, strain NUM1, stronger effect = lower value 1.01 | locus YDR159W, strain sac3, stronger effect = lower value 1.01 | locus YDR162C, strain NBP2, stronger effect = lower value 1.01 | locus YDR195W, strain ref2 1.1 | locus YDR297W, strain sur2, stronger effect = lower value 1.02 | locus YDR318W, strain mcm21, stronger effect = lower value 0.999 | locus YDR334W, strain swr1, stronger effect = lower value 1.01 | locus YDR335W, strain msn5, stronger effect = lower value 1.03 | locus YDR388W, stronger effect = lower value 1 | locus YDR392W, strain spt3, stronger effect = lower value 1.03 | locus YDR502C, strain sam2, stronger effect = lower value 1 | locus YEL003W, strain gim4, stronger effect = lower value 1.02 | locus YEL037C, strain rad23, stronger effect = lower value 1.03 | locus YEL061C, strain CIN8 (second series), stronger effect = lower value 1.02 | locus YEL061C, strain CIN8, stronger effect = lower value 1.01 | locus YER015W, strain faa2, stronger effect = lower value 1.03 | locus YER016W, strain bim1, stronger effect = lower value 1.02 | locus YER110C, stronger effect = lower value 0.996 | locus YER111C, strain swi4, stronger effect = lower value 1 | locus YER155C, strain BEM2 (second series), stronger effect = lower value 1.04 | locus YER155C, strain BEM2, stronger effect = lower value 1.02 | locus YER167W, strain BCK2, stronger effect = lower value 1.01 | locus YFR010W, strain ubp6, stronger effect = lower value 1.02 | locus YGL078C, strain dbp3, stronger effect = lower value 0.99 | locus YGL086W, strain mad1, stronger effect = lower value 0.998 | locus YGL167C, strain pmr1, stronger effect = lower value 1.02 | locus YGL173C, strain kem1, stronger effect = lower value 1.02 | locus YGL227W, strain vid30, stronger effect = lower value 1.03 | locus YGL240W, strain doc1, stronger effect = lower value 1.01 | locus YGL248W, strain PDE1, stronger effect = lower value 1.01 | locus YGL253W, strain hxk2, stronger effect = lower value 1.01 | locus YGR078C, strain PAC10, stronger effect = lower value 1.01 | locus YGR135W, strain pre9, stronger effect = lower value 0.982 | locus YGR229C, strain SMI1, stronger effect = lower value 1.03 | locus YGR252W, strain gcn5, stronger effect = lower value 0.914 | locus YHR013C, strain ard1, stronger effect = lower value 1.01 | locus YHR027C, strain rpn1, stronger effect = lower value 1.03 | locus YHR030C, strain SLT2, stronger effect = lower value 1 and 0.976 | locus YHR079C, strain IRE1 (second series), stronger effect = lower value 0.997 | locus YHR079C, strain IRE1, stronger effect = lower value 0.864 | locus YHR094C, strain hxt1, stronger effect = lower value 0.995 | locus YHR129C, strain ARP1, stronger effect = lower value 1.03 | locus YHR142W, strain chs7, stronger effect = lower value 1.03 | locus YHR200W, strain rpn10, stronger effect = lower value 1 | locus YIL066C, strain RNR3, stronger effect = lower value 1.01 | locus YIL073C, strain SPO22, stronger effect = lower value 1.02 | locus YIL125W, strain kgd1, stronger effect = lower value 1 | locus YIR030C, strain dcg1, stronger effect = lower value 1 | locus YJL092W, strain hpr5, stronger effect = lower value 1.02 | locus YJL095W, strain BCK1 (second series), stronger effect = lower value 1.03 | locus YJL095W, strain BCK1, stronger effect = lower value 1 and 0.974 | locus YJL115W, strain asf1, stronger effect = lower value 1 | locus YJL129C, strain trk1, stronger effect = lower value 1.05 | locus YJL134W, strain LCB3, stronger effect = lower value 1.01 | locus YJL154C, strain vps35, stronger effect = lower value 1.01 | locus YJL164C, strain tpk1, stronger effect = lower value 1.03 | locus YJL166W, strain qcr8, stronger effect = lower value 1.02 | locus YJL168C, strain set2, stronger effect = lower value 1 | locus YJL187C, strain SWE1 (second series), stronger effect = lower value 1.01 | locus YJL187C, strain SWE1, stronger effect = lower value 1.03 | locus YJR043C, strain POL32, stronger effect = lower value 0.997 | locus YJR066W, strain TOR1, stronger effect = lower value 0.961
